This is a sample that favours compounds with a hit; in the whole collection about 2.7% have one here.
Peg3 prom inh: Peg3 promoter-driven luciferase inhibitors, primary screen, cell-based, HeLa, luciferase luminescence. AID 588405, 2011. HeLa PEG-Prom luciferase reporter, overnight. 360,000 compounds, 1.7% hits. inhibition, % at 20 µM;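 active = inhibition of at least 50% at 20 µM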
HIF-2a block: HIF-2a reporter inhibitors, primary screen, luminescence, 786-0 RCC cells; 786-0 RCC cells HIF-2a reporter, luciferase luminescence, overnight; inhibition, % at 18.8 µM; 360,000 compounds, 0.72% hits; AID 624352, 2012;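 active = inhibition of the luminescence signal of 40% or more relative to plate controls, in a single-dose primary screen at 18.75 µM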
CF NFkB block: inhibitors of PAF-induced NF-kB signaling, primary screen, cell-based, GFP fluorescence, uHTS; KKLEB NF-kB-GFP reporter, GFP fluorescence overnight; inhibition, % at 5 µM; 360,000 compounds, 0.86% hits;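 active = at least 50% inhibition at 5 µM, scaled per plate between neutral and stimulator controls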;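 also: PAF is a Pseudomonas aeruginosa culture filtrate used as stimulus; plate controls were PAF-stimulated DMSO wells for no effect and unstimulated DMSO wells for full effect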
Shn3 3UTR inh: reduction of Shn3 3'UTR firefly luciferase signal, primary screen, Schnurri-3 inhibitor project, cell-based, Clone20 osteoblasts, set 2 | Clone20 osteoblast Shn3 3'UTR firefly luciferase, 24 h | 360,000 compounds, 0.52% hits | inhibition, % at 12.5 µM | AID 588674, 2011;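 active = mean inhibition of at least 75% with every replicate also reaching 75%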;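 also: 0% = median of neutral control wells and 100% = pilot-screen positive control compound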
TRPM1 prom inh: inhibitors of MITF-dependent TRPM1 promoter reporter, primary screen, cell-based, SK-MEL-5, single point, luciferase. SK-MEL-5 TRPM1 promoter luciferase, 24 h. inhibition, % at 12.5 µM. 330,000 compounds, 0.83% hits;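 active = mean inhibition across replicates of 60% or more, whatever share of single replicates reaches that level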
KKLEB tox: cytotoxicity in KKLEB CF airway cells, primary screen, cytotoxicity control for CF NF-kB inhibitor project, cell-based, uHTS, fluorescence assay plates. KKLEB CF airway cells viability, ATPlite luminescence, overnight; stronger effect = lower value; cells stimulated with P. aeruginosa culture filtrate. activity change (cytotoxicity), % at 5 µM. 360,000 compounds, 0.36% hits;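 active = corrected activity change at or below -50% at 5 µM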
Numbers without * were called inactive; u = inconclusive; x = no result given.

SMILES	Peg3 prom inh	HIF-2a block	CF NFkB block	Shn3 3UTR inh	TRPM1 prom inh	KKLEB tox
O=C(CN1CCN(Cc2cccc(F)c2)CC1)Nc1ccccc1F	8	3	-13	13	6	-16
COc1ccc(S(=O)(=O)c2cnc3ccccc3n2)cc1	22	11	16	31	10	0
CC(OC(=O)CCC(=O)c1cccs1)C(=O)NC1CCCCC1C (configuration not stated)	-31	-45	2	-61	-3	4
COc1cccc(/C=N/NC(=O)c2c(C)nc3ccc(Br)cn23)c1O	49	-20	16	u	67*	-10
O=C(NCCN1CCC(n2c(=O)[nH]c3ccccc32)CC1)c1ccncc1	x	-5	x	x	x	x
O=C(NNC(=S)NC(=O)c1sc2ccccc2c1Cl)c1ccc(Cl)cc1	-23	-95	76*	-41	31	-65*
Cc1ccc(Nc2cc(C)nc(NCc3ccccc3)n2)cc1	73*	-7	37	82	41	-29
O=C(NCCCNC(=O)c1ccco1)c1ccc(Cl)c(Cl)c1	53*	-4	5	9	7	5
O=C(COC(=O)/C=C/c1ccc(F)cc1)Nc1ccc2[nH]c(=O)[nH]c2c1	5	1	-20	-4	-7	12
CCN(CC)CCCNC(=O)c1cc(-c2ccccc2)c(N2CCCCC2)s1	97*	3	-8	-8	9	-1
C[C@H](O)[C@@H]1CN2CCc3c([nH]c4ccccc34)[C@@H]2C[C@@H]1N(C)C(=O)Nc1ccc(F)cc1	-1	10	1	9	x	-7
Cc1nc(NC(=O)/C=C/c2ccccc2)n[nH]1	92*	21	44	-19	u	-4
O=C(C1CCCN(c2ncnc3c2nc2n3CCCCC2)C1)N1CCN(c2ccc(Cl)cc2)CC1 (configuration not stated)	56*	22	-16	40	4	-9
CC(=O)c1ccc(N(C(=O)Cc2c[nH]c3ccccc23)C(C(=O)NC2CCCCC2)c2cccs2)cc1 (configuration not stated)	-45	-76	-8	-7	-9	6
CC(=O)OCC(=O)[C@@]1(O)CCC2C3CCC4=CC(=O)CCC4(C)C3C(=O)CC21C (some centres not stated)	11	8	7	-15	6	2
COc1ccc(S(=O)(=O)N2C[C@H]3CON(C)[C@H]3C[C@H]2c2ccc(-c3cc4ccccc4o3)cc2)cc1	33	-3	5	14	x	-8
S=c1[nH]nc(-c2ccncc2)n1/N=C/C=C/c1ccccc1	-10	17	24	0	-13	-8
Cc1noc2ncnc(Sc3ccc(Cl)cc3)c12	102*	34	36	-17	7	-12
O=C(c1cccs1)c1no[n+]([O-])c1C(=O)c1cccs1	93*	63*	93*	51	67*	-94*
O=C(Cc1csc(Nc2nc(=S)[nH]c3ccccc23)n1)NCc1ccc(Cl)cc1	31	-5	19	10	7	-41
CC(NC(=O)OC(C)(C)C)C(=O)Oc1cc2oc(=O)cc(-c3ccccc3)c2cc1Cl (configuration not stated)	-7	-18	82*	10	-1	-18
CCOc1ccc(N/C=C/C(=O)c2ccccc2)c([N+](=O)[O-])c1	41	38	-40	22	6	-58*
Cc1cc(NC(=O)CSCC(=O)OCC(=O)c2ccc(Br)cc2)no1	-13	-3	-3	-2	x	11
Cc1c(C(=O)N/N=C/c2ccc(Cl)cc2)[nH]c2ccc(Cl)cc12	2	13	62*	30	14	-44
COc1ccc(Br)cc1C(=O)Nc1ccc(C(=O)NCC(C)C)cc1	8	-14	-36	5	-8	17
SMILES	Peg3 prom inh	HIF-2a block	CF NFkB block	Shn3 3UTR inh	TRPM1 prom inh	KKLEB tox
Cc1ccc2oc(C(Cl)(Cl)Cl)cc(=O)c2c1	63*	33	43	42	67*	-31
CCN(C)C1CN(Cc2cn(Cc3cccc(Cl)c3)nn2)S(=O)(=O)C1 (configuration not stated)	x	0	x	x	x	x
CCOC(=O)C(=Cc1ccc(Br)cc1)C(=O)OCC	23	24	52*	-10	4	-31
CCN1CCN(c2ccc(S(=O)(=O)N3CCCCC3)cc2NC(=O)c2ccc([N+](=O)[O-])s2)CC1	64*	27	29	55	85*	2
COCCOC(=O)c1cc(C(=O)c2cc(Cl)ccc2O)coc1=N	5	14	-19	-3	5	-5
CC(=O)NC(c1ccc(C)cc1)c1cc([N+](=O)[O-])c2cccnc2c1O (configuration not stated)	54*	24	11	45	-6	7
CN(C)CCOc1nc(-c2ccccc2)nc2c1oc1ccccc12	100*	2	-67	-10	20	0
O=C(OCCC12CC3CC(CC(C3)C1)C2)c1ccc(NCc2cc(O)ccc2O)cc1	-34	77*	21	99*	67*	-12
OC(CNCCc1ccc(C(F)(F)F)cc1)COc1cccc2ccccc12 (configuration not stated)	90*	21	10	17	10	-10

Assay outcomes (PubChem BioAssay)
